# Assay outcomes from PubChem.
# Rows were chosen to be rich in hits. Some 2.6% of all compounds tested hit in one or more screens of this group.
# GLP1R cytotox = cytotoxicity counter-screen for GLP-1 receptor inverse agonists | HEK293 cAMP-luciferase reporter cells, luminescence, 24 h | Potency, µM (doses to about 38.3 µM), for the others: at the highest dose activity change, negative = inhibition, most hits filed as inhibitors | 410,000 compounds, 0.13% hits;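 also: loss of luciferase light is scored as toxicity; % is scaled to controls: 0 for no effect and ±100 for the full control effect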
#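 Cells in DMEM/10% Nu serum/1% pen-strep, 1536-well format. Pre-incubated 12 h, dosed with 23 nL compound, incubated a further 24 h. Luciferase detection, 12 min at room temp, luminescence.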
# GLP1R ag = activates the human GLP-1 receptor; Potency, µM (highest dose often 45.6 µM), inactives show top-dose activation, usual class: activators; HEK293 GLP-1R CRE-luciferase, luminescence, 4-6 h; cells express a hypersensitive GLP-1R form; 380,000 compounds, 0.007% hits; AID 624172; P43220; also: % of control where 0% means no effect
# Target sequence (P43220 whole entry, looked up): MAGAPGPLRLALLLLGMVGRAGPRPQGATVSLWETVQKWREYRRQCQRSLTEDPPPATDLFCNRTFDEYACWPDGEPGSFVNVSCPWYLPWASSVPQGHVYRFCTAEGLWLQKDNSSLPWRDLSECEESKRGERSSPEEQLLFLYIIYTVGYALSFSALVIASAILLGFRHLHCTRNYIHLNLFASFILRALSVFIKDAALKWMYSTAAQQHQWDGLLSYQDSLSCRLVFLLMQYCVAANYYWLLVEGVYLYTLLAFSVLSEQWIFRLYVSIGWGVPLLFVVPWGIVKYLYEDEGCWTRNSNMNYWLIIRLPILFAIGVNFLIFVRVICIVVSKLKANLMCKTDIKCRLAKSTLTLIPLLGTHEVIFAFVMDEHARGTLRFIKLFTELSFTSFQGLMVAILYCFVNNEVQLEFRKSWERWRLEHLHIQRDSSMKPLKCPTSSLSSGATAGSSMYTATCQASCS
# GLP-1R inv ag = inverse agonists of human GLP-1 receptor. P43220. AID 624417. 410,000 compounds, 1.6% hits. Potency, µM (doses to about 38.3 µM), for the others: at the top dose activity change, negative = inhibition, most hits filed as inhibitors. HEK293 GLP-1R CRE-luciferase, luminescence, 24 h; GLP-1R form is constitutively active; also: % is scaled to controls: 0 for no effect and ±100 for the full control effect; nearly all actives have a fitted effect of over 55% in size
#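 Using stably transfected HEK293 (constitutively active GLP-1R, cAMP-luciferase reporter), compounds were incubated 24 hr and luciferase measured by luminescence.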
# BRCA1 expr up = activators of BRCA1 expression | MCF7-BRCA1-FFLuc reporter, luminescence, 48 h; response scale: scaled: vehicle 0%, 10 µM genistein 100% | Potency, µM (doses to about 46.1 µM), inactives show at the top dose activation, hits mostly activators | 380,000 compounds, 1.1% hits; also: nearly all actives have a fitted effect of over 80% in size
#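 Using MCF7 cells harboring a BRCA1 firefly luciferase reporter, plated 2 h before compound pinning, the screen measured luminescence after 48 h incubation. Responses were normalized to DMSO and 10 microM genistein, then fitted for concentration-effect.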
# * marks the source's active call; other numbers are inactive results; ? = inconclusive; / = no result shown; ! = repeats disagree; [ ] = remark or other dose. Calls follow the shape of the dose curve; as a rule, active = well fitted curve in the direction sought with a large enough effect; inconclusive = small, poorly fitted or top-dose-only effect, or another doubt; inactive = no such curve, though single readings can be large; an effect the other way counts as inactive or inconclusive. Potency is read from the fitted curve at half-maximal effect.
SMILES,GLP1R cytotox,GLP1R ag,GLP-1R inv ag,BRCA1 expr up
CC1(C(=O)NCc2ccccc2)CN(S(C)(=O)=O)CC(=O)N1CCc1c[nH]c2ccccc12 (stereo not drawn),-8%,/,-8%,/
O=C(Nc1ccc2[nH]ccc2c1)c1cccs1,0%,6%,1%,3.2µM*
C/C(=N\NC(=O)c1csc(C)c1C)c1ccc(C)s1,6%,0%,2%,10µM*
COc1ccccc1CNc1nc(Nc2ccccc2OC)c2sccc2n1,1%,19%,-5%,0%
O=C(CCl)N1N=C(c2ccco2)CC1c1ccco1 (stereo not drawn),?,1%,2.2µM*,-18%
O=S(=O)(c1ccc(Cl)c(NC(=S)N/N=C/c2c(F)cccc2F)c1)N1CCOCC1,?,15%,2.5µM*,-41%
CC1CN(c2ccc([N+](=O)[O-])c(NCCOc3ccc(Cl)cc3)c2)CC(C)N1 (stereo not drawn),-10%,-1%,10µM*,-84%
CCC(C(=O)C(C)C(O)C(C)CCc1ccc(C)c(O)c1C(=O)O)C1OC(CC)(C2CC[C@@](O)(CC)C(C)O2)CC1C (stereo partly drawn),/,-3%,/,/
COc1ccc(S(=O)(=O)N(C(=O)c2ccncc2)c2ccc3oc4c(c3c2)CCCC4)cc1,?,-14%,10µM*,-72%
COC(=O)c1ccc(NC(=O)c2cccc(OC)c2)cc1,-13%,0%,1%,2.5µM*
COc1cc2c(NC3CCN(C)CC3)nc(N3CCN(C)CC3)nc2cc1OCCCN(C)C,/,/,/,0%
CCCc1cc(C(=O)N2CCCC(Cc3cccc(Cl)c3)(C(=O)OCC)C2)n(C)n1 (stereo not drawn),-10%,6%,11µM*,30%
COc1ccc(CCCN2CCC(CN3CCNC(=O)C3=O)CC2)cc1OC,-5%,2%,3%,3%
COc1ccc(S(=O)(=O)Nc2ccc(Cc3ccncc3)cc2)cc1OC,-8%,9%,19%,-43%
Cc1ccc(C2C(C=Nc3c(C)n(C)n(-c4ccccc4)c3=O)=C(c3ccccc3)Oc3ccccc32)cc1 (stereo not drawn),-1%,-8%,4µM*,-38%
O[C@H]1C[C@H](c2ccccc2)N(CC2CCCCC2)C[C@@H]1n1cc(C2CC2)nn1,?,-2%,10µM*,-81%
NC(=S)N/N=C1/CCSc2ccc3ccccc3c21,2µM*,14%,2.2µM*,-52%
CCOC(=O)N1CCc2c(sc3c2c(=O)n(CCc2ccccc2)c(=O)n3CC(=O)Nc2ccc(C)cc2)C1,-1%,/,7%,/
Nc1nc(SCc2ccccc2)sc1C(=O)N1CCCCC1,11%,22%,?,2.2µM*
Cc1[nH]c(=O)[nH]c(=O)c1S(=O)(=O)Nc1cccc(C(F)(F)F)c1,5%,-1%,5%,-13%
CCC(O)(CC)C(=O)N(Nc1ccc(C)cc1)c1ccc(C)cc1,-1%,8%,8.9µM*,-3%
COc1cc(C)ccc1OCc1cc(C(=O)N(C)CCCN2CCOCC2)no1,-4%,-5%,17%,7.9µM*
O=C(c1ccc2c(c1)N(Cc1c(F)cccc1Cl)C(=O)c1ccccc1S2)N1CCOCC1,2%,-1%,-17%,11%
Cc1ccc(NC(=O)CCc2c(C)nn(-c3ccc(N4CCCCC4)nn3)c2C)cc1F,-9%,-3%,?,3.2µM*
Cc1cc(C)cc(OCCn2nnc3ccccc32)c1,2%,8%,-15%,11µM*
SMILES,GLP1R cytotox,GLP1R ag,GLP-1R inv ag,BRCA1 expr up
COc1ccc(C=O)cc1OS(=O)(=O)c1ccc(NC(C)=O)cc1,-15%,10%,18%,-22%
O=C(CCN1C(=O)/C(=C\C=C\c2ccccc2)SC1=S)Nc1cccc(C(=O)O)c1,-29%,-1%,149%,6.3µM*
CC(=O)N[C@H]1[C@H](O[C@@H]2c3ccc(c(Cl)c3)Oc3cc4cc(c3O[C@@H]3O[C@H](CO)[C@@H](O)[C@H](O)C3C)Oc3ccc(cc3Cl)C[C@H]3NC(=O)[C@@H](N)c5ccc(O)c(c5)Oc5cc(O)cc(c5)[C@H](NC3=O)C(=O)N[C@H]4C(=O)N[C@H]3C(=O)N[C@@H]2C(=O)N[C@@H](C(=O)O)c2cc(O)cc(O[C@H]4O[C@H](CO)[C@@H](O)C(O)[C@@H]4O)c2-c2cc3ccc2O)O[C@H](CO)[C@@H](O)[C@@H]1O (stereo partly drawn),/,9%[19.8 µM],/,/
CC(C)(C)c1ccc(C(=O)N2CCC(C(=O)NCC3CCCO3)CC2)cc1 (stereo not drawn),-12%,0%,1%,8.9µM*
CCCCCCC(O)(c1ccc(OC)cc1)C(CN1CCOCC1)c1ccccc1 (stereo not drawn),?,6%,?,-36%
CCOC(=O)c1sc(NC(=S)NC(=O)CC(C)C)cc1C,?,4%,10µM*,?
COc1ccc(NC(=O)Nc2ccc3oc(C)nc3c2)cc1,5%,3%,8%,2.8µM*
CC(C)Cn1cc(C(=O)N2CCN(c3cccc(Cl)c3)CC2)c2c3ccccc3n(C)c2c1=O,-17%,/,10µM*,/
Cc1ccc(OCc2cc(C(=O)N3CCN(C)C[C@@H]3c3ccccc3)no2)cc1C,-1%,4%,?,?
CCc1c(C)sc2c1CCN(C(=O)Nc1cc(OC)c(OC)c(OC)c1)C2c1ccccc1 (stereo not drawn),-5%,/,10µM*,/
CCOC(=O)c1ccc(NC(=O)Nc2ccccn2)cc1,-27%,5%,-10%,5µM*
CCCOc1ccc(NC(=O)CC2C(=O)N(c3ccc(C)cc3)C(=O)N2Cc2cccc(OC)c2)cc1 (stereo not drawn),-3%,/,-2%,/
O=C(/C=C\Nc1cccc(F)c1)c1ccc2c(c1)OCO2,6%,-4%,10µM*,?
Cc1ccc(C)c(C(=O)OCC(=O)Nc2cccc(S(=O)(=O)N3CCCCC3)c2)c1,-4%,-1%,1.4µM*,-43%
COc1ccc(/C=C2\SC(=O)N(CCNC(=O)C3CSC4(C)CCC(=O)N34)C2=O)cc1 (stereo not drawn),-6%,1%,-10%,29%
COc1ccc(NC(=O)C2=C(C)Nc3ncnn3C2c2ccc[nH]2)cc1 (stereo not drawn),3%,2%,49%,2%
Cc1ccc(C(=O)Oc2ccc(Cl)c3cccnc23)cc1[N+](=O)[O-],?,-6%,?,-15%
COc1cccc(NC(=O)CN2C(=O)C(c3ccc(C)cc3)=NC23CCCCCC3)c1,3%,-2%,?,-2%
O=C(OCc1c(F)cccc1Cl)c1cnc(Cl)c(Cl)c1,2%,18%,8%,-17%
Cc1ccc(N2C(=O)C(CN3CCCC3)C2c2ccccc2)cc1 (stereo not drawn),-7%,6%,10µM*,-23%
O=C(Nc1ccc2[nH]ncc2c1)c1ccccc1Cl,2%,0%,7%,2.8µM*
Cc1ccc(C(=O)NCC(c2ccco2)N2CCc3ccccc3C2)cc1 (stereo not drawn),11%,1%,?,0%
COc1ccc(C(=O)NNC(=O)c2ccc(S(=O)(=O)N3CCCCC3)cc2)cc1,-2%,3%,3%,6%
COc1ccc(/C=C/C(=O)Nc2nc(-c3cccs3)ns2)cc1,2%,/,11%,/
O=C(NCCc1ccccc1)c1noc2c1CCCCC2,-10%,9%,-19%,4µM*
CC(O)(c1ccc(F)c(F)c1)c1nc(-c2cccc3cccnc23)cs1 (stereo not drawn),2%,16%,?,-4%
O=C(CSc1nccn1Cc1ccc(F)cc1)Nc1ccc2c(c1)OCCO2,-1%,/,6%,/
O=C(COc1cccnc1[N+](=O)[O-])Nc1cccc(Br)c1,-13%,18%,2%,11µM*
Cc1cc(Br)ccc1OCCNCc1ccccc1,3%,40%,8.9µM*,14%
Cc1cccc(C)c1N/C=C/c1onc(C)c1[N+](=O)[O-],54%,25%,9%,-1%
